Assay results reported in PubChem BioAssay.
Activity calls are given as the source filed them.

Assay: growth modulation of vineyard yeast isolate – strain RM11-1a, OD600, basal, 24 h, primary screen (AID 1177);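 further: cultures grown under basal conditions with no added stressor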
Conditions: S. cerevisiae RM11-1a growth, OD600, 24 h; higher = more signal, called active from +8 up or from −8 down
Further: test concentration not given here.

z-score, inactive:
CCOC(=O)C[C@H]1[C@H](OC(=O)c2ccc(-c3ccccc3)cc2)[C@@H](NC(=O)C2CCCCC2)c2cc(OCCCO)ccc2N1C(=O)c1ccccc1 0.925
COCCCNC(=O)[C@@]1(Sc2ccc(C)cc2)CC(=O)N(Cc2cc(C(F)(F)F)cc(C(F)(F)F)c2)[C@@H]1c1ccc(CO)cc1 -0.219
CCCC[C@@H]1C[C@H]1[C@@H](NC(=O)c1cccnc1)c1ccc(-c2ccccc2)cc1 -0.402
O=C1O[C@@H](c2ccccc2)[C@@H](c2ccccc2)N2[C@@H](c3ccc(O)cc3)[C@]3(C(=O)Nc4ccc(C#CCCO)cc43)[C@@H](C(=O)Nc3nc4ccccc4s3)[C@H]12 0.948
O=C(O)[C@]1(Cc2ccccc2)N=C(c2ccc(OCCCO)cc2)O[C@@H]1c1ccccc1 -0.002
Cc1ccc(S[C@]2(C(=O)NCc3ccccc3)CC(=O)N(C(C)C)[C@@H]2c2ccc(CO)cc2I)cc1 -0.964
Cc1ccc(C(C)CC(O)C2C=CC3C(=O)N(c4ccccc4)C(=O)C3N2Nc2ccc(C(C)C)cc2)o1 (stereo not given) 0.685
C=CC[C@]12N=C(c3ccc(OCCCO)cc3)O[C@H]1c1ccccc1N(C)C2=O 1.27
C=C(COC)/C(=C/C[C@@H](OC(=O)c1ccncc1)c1ccc(CO)o1)c1cnc2ccccc2c1 1.2
O=C1NC(=O)C2C1C=CC(C(O)c1cc(C(F)(F)F)cc(C(F)(F)F)c1)N2Nc1ccc(Cl)cc1Cl (stereo not given) 1.1

Assay: growth of efflux-deficient E. coli DRC39 – strain DRC39, OD650, 24 h, E. coli filamentation inducers, primary screen (AID 1178);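 further: growth measured as culture turbidity by optical density at 650 nm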
Conditions: E. coli DRC39 acrAB, higher = more signal, called active from +8 up or from −8 down

z-score, inactive:
O=C1c2ccccc2[C@](Cc2ccccc2I)(C(=O)NCCN2CCOCC2)[C@H](c2ccc(CO)cc2)N1Cc1ccccc1 -0.256
CN(C)CCCCNC(=O)[C@H]1C[C@H]2C(=O)N3CCC[C@H]3C(=O)N2[C@H]1c1ccc(O)cc1 -0.476
C=C(CCCC)C(=O)CC[C@@H](OC(=O)c1ccccc1-c1ccccc1C(=O)O)c1cccc(OCCO)c1 -0.285
C=C(C(=O)CC[C@H](OC(=O)c1cccnc1)c1ccc(CO)o1)C(C)C -0.645
COc1ccc(C#Cc2ccc3c(c2)[C@]2(C(=O)N3)[C@H](C(=O)N3CCc4cc(OC)c(OC)cc4C3)[C@H]3C(=O)O[C@H](c4ccccc4)[C@H](c4ccccc4)N3[C@@H]2c2ccc(O)cc2)cc1 0.0877
[N-]=[N+]=NCc1ccccc1C[C@@]1(C(=O)N2CCCCC2)N=C(c2ccc(OCCCO)cc2)O[C@@H]1c1ccccc1N=[N+]=[N-] 0.878
C=C[C@@H](COC(C)=O)NS(=O)(=O)c1ccc(Br)cc1 -0.528
CCOC(=O)C[C@H]1[C@H](OC(=O)c2ccc(-c3ccccc3)cc2)[C@@H](NC(=O)c2ccc3ccccc3c2)c2cc(OCCCO)ccc2N1C(=O)c1ccc2ccccc2n1 -0.936
CC(C)(C)OC(=O)CC[C@]1(C(=O)NCCN2CCOCC2)N=C(c2ccc(OCCCO)cc2)O[C@H]1c1ccccc1 -0.0656
C=CCOC(=O)[C@@H]1[C@H]2C(=O)O[C@H](c3ccccc3)[C@H](c3ccccc3)N2[C@H](c2ccc(OCCOC(=O)[C@H]3C[C@H]4C(=O)N[C@@H](CC(C)C)C(=O)N4[C@H]3c3ccc(O)cc3)cc2)[C@@]12C(=O)Nc1ccc(I)cc12 0.869
O=C(CS)NCCCCCCNC(=O)[C@@H]1C[C@@H]2C(=O)N3CCC[C@H]3C(=O)N2[C@@H]1c1cccc(OCCO)c1 0.743
COc1ccccc1CN1C(=O)c2ccccc2[C@@H](C(=O)NC(C)C)[C@@H]1c1ccc(CO)cc1 0.686
C=CCOC(=O)[C@@H]1[C@H]2C(=O)O[C@H](c3ccccc3)[C@H](c3ccccc3)N2[C@H](c2ccc(OCCOC(=O)[C@H]3C[C@H]4C(=O)N[C@@H](CCCCNC(C)=O)C(=O)N4[C@H]3c3cccc(OCCO)c3)cc2)[C@@]12C(=O)Nc1ccc(I)cc12 -0.115
O=C1OCC=C[C@H]2OC34C=CCN(Cn5nnc6ccccc65)C(=O)[C@H]3N(CCCCCCO)C(=O)[C@@H]4[C@@H]12 (stereo not given in full) 0.239
COC(=O)Cn1c(C(=O)N2CCCC2)cc2c1C[C@H]1CN(C(=O)c3ccccc3)[C@@](Cc3ccc(F)cc3)(C(=O)OC)[C@@H]21 -0.132
